An excerpt weighted towards active compounds, which were near 0.45% of everything screened.
EPAC1 antagonist – qHTS for Antagonist of cAMP-regulated guanine nucleotide exchange factor 3 (EPAC1): primary screen | EPAC1 GEF assay, Rap1b-BODIPY-GDP exchange fluorescence | Potency, µM (doses to about 115 µM), actives largely listed as inhibitors | actives 0.14% (n = 360,000) | AID 720709, 2013; also: nearly all actives have a fitted effect of over 50% in size
EPAC2 ag – qHTS for Agonist of cAMP-regulated guanine nucleotide exchange factor 4 (EPAC2): primary screen | EPAC2 activation, biochemical qHTS; response scale: 100% = 6.5 mM cAMP response | Potency, µM (doses to about 154 µM), most hits filed as activators | actives 0.079% (n = 360,000); also: nearly all actives have a fitted effect of over 50% in size
Target sequence (Q8WZA2 whole entry, looked up): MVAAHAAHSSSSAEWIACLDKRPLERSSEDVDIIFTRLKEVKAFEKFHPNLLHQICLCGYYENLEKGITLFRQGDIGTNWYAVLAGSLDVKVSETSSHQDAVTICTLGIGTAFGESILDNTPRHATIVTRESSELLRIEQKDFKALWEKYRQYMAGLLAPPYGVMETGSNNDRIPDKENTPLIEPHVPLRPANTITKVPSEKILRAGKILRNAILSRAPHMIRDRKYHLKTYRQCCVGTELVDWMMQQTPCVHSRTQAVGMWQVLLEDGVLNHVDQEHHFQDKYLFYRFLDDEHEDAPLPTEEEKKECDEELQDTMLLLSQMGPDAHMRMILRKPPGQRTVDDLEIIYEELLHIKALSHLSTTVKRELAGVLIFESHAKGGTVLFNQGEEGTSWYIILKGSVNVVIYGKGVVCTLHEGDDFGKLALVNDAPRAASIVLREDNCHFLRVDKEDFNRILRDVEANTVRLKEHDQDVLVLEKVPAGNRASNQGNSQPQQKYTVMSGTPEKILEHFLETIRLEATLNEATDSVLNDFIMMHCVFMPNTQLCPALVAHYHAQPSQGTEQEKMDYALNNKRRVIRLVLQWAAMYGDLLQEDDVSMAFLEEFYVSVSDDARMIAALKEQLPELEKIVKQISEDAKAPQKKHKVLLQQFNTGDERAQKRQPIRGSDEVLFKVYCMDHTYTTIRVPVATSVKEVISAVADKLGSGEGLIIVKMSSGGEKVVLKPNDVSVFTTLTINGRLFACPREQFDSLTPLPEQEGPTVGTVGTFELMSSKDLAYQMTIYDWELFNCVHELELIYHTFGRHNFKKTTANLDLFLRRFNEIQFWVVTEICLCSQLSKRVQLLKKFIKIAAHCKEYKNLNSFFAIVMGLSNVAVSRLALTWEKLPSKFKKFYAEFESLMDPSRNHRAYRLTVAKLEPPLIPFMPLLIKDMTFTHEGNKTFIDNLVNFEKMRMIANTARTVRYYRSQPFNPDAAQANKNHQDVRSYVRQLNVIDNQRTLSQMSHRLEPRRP
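EPAC2 (100 nM) mixed with Rap1B loaded with BODIPY-GDP (250 nM) plus 50 uM unlabeled GDP; compounds pinned in, 5 min RT, then read every 5 min for 30 min (ex 480, em 540 nm). Normalized to cAMP control.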
EPAC1 agonist – qHTS for Agonist of cAMP-regulated guanine nucleotide exchange factor 3 (EPAC1): primary screen; Rap guanine nucleotide exchange factor 3 (Homo sapiens), O95398; EPAC1 agonist qHTS, biochemical assay; response scale: 100% = response to 6.5 mM cAMP; Potency, µM (top dose mostly 154 µM), actives largely listed as activators; actives 0.073% (n = 360,000); AID 720707, 2013; also: nearly all actives have a fitted effect of over 60% in size
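Multi-concentration qHTS readout: loss of Rap1B-bound BODIPY-GDP fluorescence driven by 100 nM EPAC1 with excess GDP (50 uM), monitored kinetically at room temperature; agonist response expressed relative to 6.5 mM cAMP.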
USP1 inh – Inhibitors of USP1/UAF1: Primary Screen; Ubiquitin carboxyl-terminal hydrolase 1 (Homo sapiens), O94782; recombinant USP1/UAF1, Ub-Rhodamine cleavage fluorescence; Potency, µM (titrated, usually from 57.1 µM), usual class: inhibitors; actives 0.23% (n = 390,000); AID 743255, 2014; also: nearly all actives have a fitted effect of over 60% in size
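USP1/UAF1 complex (1 nM) preincubated 15 min at room temperature with compound, then Ub-Rho substrate (150 nM final) added. Kinetic fluorescence at 480/540 nm over 6 reads at 60 s intervals; 50 mM HEPES pH 7.8, 0.5 mM EDTA, 0.1 mg/ml BSA, 1 mM TCEP, 0.01% Tween-20.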
EPAC2 antag – qHTS for Antagonist of cAMP-regulated guanine nucleotide exchange factor 2 (EPAC2): primary screen; EPAC2 GEF exchange of Rap1B-BODIPY-GDP, fluorescence; actives 0.18% (n = 360,000); Potency, µM (titrated, usually from 114 µM), most hits filed as inhibitors; Rap guanine nucleotide exchange factor 4 (Homo sapiens), Q8WZA2; also: nearly all actives have a fitted effect of over 45% in size
A number is an active result; . = inactive; ? = inconclusive; / = no result shown. Calls follow the shape of the dose curve; as a rule, active = well fitted curve in the direction sought with a large enough effect; inconclusive = small, poorly fitted or top-dose-only effect, or another doubt; inactive = no such curve, though single readings can be large; an effect the other way counts as inactive or inconclusive.

SMILES | EPAC1 antagonist | EPAC2 ag | EPAC1 agonist | USP1 inh | EPAC2 antag
Oc1cc2ccccc2cc1-c1n[nH]c(=S)o1 | 79µM | . | . | . | .
COCOCCn1cc(CN2CCS(=O)(=O)N(Cc3ccc(-c4ccc(C)cc4)cc3)C(CC(C)C)C2=O)nn1 (configuration not stated) | . | . | . | . | ?
O=C(/C=C/c1ccc(O)cc1)c1ccc(NC2=C(N3CCCCC3)C(=O)c3ccccc3C2=O)cc1 | . | . | . | 16µM | .
CCN1C(=O)/C(=C/C=C2/SCCN2C)SC1=S | . | 35µM | 100µM | 25µM | .
CN1CCN(c2nc(-c3cccs3)cs2)CC1 | . | . | . | . | .
CCOC(=O)N1CCN(/C=C(\C#N)c2nc3ccccc3s2)CC1 | ? | . | . | . | .
O=C(O)c1cc(S(=O)(=O)Nc2ccccc2C(=O)O)ccc1O | . | . | . | . | .
COc1ccccc1C(C(=O)c1ccccc1)c1ccc2ccccc2c1 (configuration not stated) | . | . | . | / | .
Cc1ccc(NC2=C(N3CCCCC3)C(=O)c3ccccc3C2=O)cc1 | . | . | . | ? | .
CN=c1scc(-c2cccs2)n1/N=C/c1ccc(O)c(O)c1O | ? | . | . | . | .
O=S(=O)(O)c1ccc(N=NNc2ccc(Br)cc2)cc1 | . | . | . | . | 44.7µM
Cc1cccc(N(C)C(=O)Cc2c(C(=O)O)[nH]c3ccccc23)c1 | / | / | / | . | /
CC(=O)c1ccc(N2CCN(C(=O)c3cn(C)c(=O)c4c3c3ccccc3n4C)CC2)cc1 | / | / | / | . | /
CCc1nc2c(OCc3cccc(Cl)c3)cccn2c1N(C)C(=O)C(C)C | . | . | . | / | .
Cn1cc(/C=C/c2cc[n+](C)cc2)c2cc(Cl)ccc21 | . | . | . | . | .
CN(C)/C=C1\C=C2C(=O)c3ccccc3N2C1=O | . | 35µM | ? | 4.5µM | .
CCC1CCCCN1CC(=O)N1CCCc2c1c(=O)oc1ccc(OCc3ccccc3)cc21 (configuration not stated) | / | / | / | . | /
O=C(Nc1ccc2nc(-c3ccco3)c(-c3ccco3)nc2c1)N1CCN(c2ccccn2)CC1 | 35.5µM | . | . | . | .
COc1ccc(C(NC(=O)c2cc(OC)ccc2OC)c2ccccc2)cc1 (configuration not stated) | . | . | . | . | 45µM
Cc1oc2ccc(O)c(CN3CCN(Cc4ccccc4)CC3)c2c1C(=O)Nc1cccc(Cl)c1C | / | / | / | . | /
CC1=NN(c2ccccc2)C(=O)/C1=C\c1ccc(Oc2ccc([N+](=O)[O-])cc2[N+](=O)[O-])cc1 | 79µM | . | . | ? | .
CCC(=O)Nc1c(C#N)c2nc3ccccc3nc2n1-c1ccc(C)cc1 | ? | . | . | . | .
COc1ccc(S(=O)(=O)/N=C2\C=C(Nc3ccc(O)cc3)C(=O)c3ccccc32)cc1 | ? | . | . | 7.1µM | .
C=CCN=c1scc(-c2ccco2)n1/N=C/c1ccc(O)c(O)c1O | 56.2µM | . | . | . | .
CC(C)(C)c1cc(-c2csc(Nc3ccccc3)[n+]2Cc2ccc(C(=O)O)cc2)cc(C(C)(C)C)c1O | 79µM | . | . | ? | .
SMILES | EPAC1 antagonist | EPAC2 ag | EPAC1 agonist | USP1 inh | EPAC2 antag
CCN(CC1COc2ccccc2O1)C(=O)CN1C(=O)NC(C)(c2ccccc2)C1=O (configuration not stated) | . | . | . | . | .
CCOc1ccccc1CNC(=O)C(CC)n1nc(C)c2c(C)n(-c3ccccc3)nc2c1=O (configuration not stated) | / | / | / | . | /
CCc1nc(SC)ncc1C(=O)N1CCN(c2cc(C)ccc2C)CC1 | / | / | / | . | /
COc1ccccc1N(CC(=O)Nc1cc(C)on1)S(=O)(=O)c1ccc(Cl)cc1 | . | 4µM | . | . | .
CCN1CCN(Cc2c(O)ccc3c2O/C(=C\C=C\c2ccccc2)C3=O)CC1 | . | ? | 100µM | ? | .
Cc1ccc(Cl)cc1N1CCN(C(=O)C2CCN(S(=O)(=O)c3c(C)noc3/C=C/c3ccccc3F)CC2)CC1 | / | / | / | . | /
Cc1cccn2c(=O)c3cc(C#N)c(=O)n(-c4nnc(SCc5ccccc5F)s4)c3nc12 | / | / | / | . | /
O=c1oc2cc(O)ccc2cc1-c1nc2ccccc2o1 | . | ? | 63.1µM | / | .
COc1ccc(C2CC(=O)N3CN(C4CCCCC4)CSC3=C2C#N)c(OC)c1 (configuration not stated) | / | / | / | 2.2µM | /
O=C1C=CC(=O)c2c(O)c(N3CCN(CCO)CC3)c(Cl)c(O)c21 | 14.1µM | . | . | 2.82µM | ?
COc1ccc(C(C(=O)Nc2ccc(C(C)C)cc2)N(C)C(=O)Cc2cccs2)cc1 (configuration not stated) | / | / | / | . | /
O=C1C(O)=C(O)C(=O)c2ccccc21 | ? | . | . | 15.8µM | ?
O=C1CC(c2ccccc2)c2ccccc21 (configuration not stated) | . | . | . | . | .
Cc1cc2ccccc2cc1C(=O)c1ccccc1 | . | . | . | ? | 8.9µM
CC1=C(C(=O)OCc2ccc3c(c2)OCO3)C(c2ccccc2OCc2ccccc2)NC(=O)N1 (configuration not stated) | . | . | . | . | .
S=c1[nH]nc(-c2cc(-c3ccccc3)n[nH]2)n1/N=C/c1cccc(Cl)c1 | 50µM | . | 89µM | ? | .
CCN1CCc2c(sc(NC(=O)Cc3ccccc3)c2C(N)=O)C1 | . | . | . | . | .
COc1ccc(N=C2NC(=O)S/C2=C\c2ccc(N(C)C)cc2)cc1 | . | . | ? | 25.1µM | .
Cc1cc(C)c2nc(NNC(=O)c3ccc(S(=O)(=O)N4CCc5ccccc5C4)cc3)sc2c1 | . | . | . | . | .
O=C(NCc1cccc(F)c1)c1ccc(CN2CC(=O)N3CCCCC3C2=O)cc1 (configuration not stated) | / | / | / | . | /
CCc1nnc(NS(=O)(=O)c2ccc(NC(=S)NC(=O)/C=C/c3ccccc3)cc2)s1 | ? | . | . | . | .
COc1ccc(OC)c(/C=C2/Sc3ccccc3C2=O)c1 | . | . | . | 28µM | .
CC(C)(C)c1ccc(C(=O)NCC2CCCN2S(=O)(=O)c2ccccc2)cc1 (configuration not stated) | ? | . | 45µM | . | .
O=C1S/C(=C/c2ccc(N3CCOCC3)o2)C(=O)N1Cc1ccc(F)cc1 | . | ? | . | 14µM | .
Cc1ccc(-c2nnc(SCC(=O)N3CCc4ccccc43)o2)cc1 | / | / | / | . | /
O=S1(=O)c2ccccc2N(Cc2cccc(F)c2)c2ccccc21 | / | / | / | . | /
CC(C)C1Nc2ccc(S(N)(=O)=O)cc2C2C=CCC21 (configuration not stated) | . | . | . | . | .
COc1ccc(S(=O)(=O)N2CCC[C@H]2C(=O)N2CCC[C@H]2C(=O)NCc2ccccc2)cc1C | . | . | . | / | 47µM
COC1=C(N)C(=O)c2nc(C)ccc2C1=O | . | . | . | 7.1µM | .

Screens deposited in PubChem by National Center for Advancing Translational Sciences (NCATS).
